Source: PubChem BioAssay
OPRM1-OPRD1 ag = OPRM1-OPRD1 heterodimerization agonism. P35372+P41143. cells, luminescence. activation, % at 9.3 µM. 340,000 tested, 0.3% active; in the data active = activation above about 18%
HTR5A ag = counter-screen for OPRM1-OPRD1 agonists: human HTR5A agonism; P47898; HTR5A agonist assay, luminescence, cell-based; activation, % at 9.3 µM; 340,000 tested, 0.61% active; AID 504692; in the data active = activation mostly above about 9.5%, no sharp cut-off; inactive = mostly below about 7.6%
Target sequence (P47898 whole entry, looked up): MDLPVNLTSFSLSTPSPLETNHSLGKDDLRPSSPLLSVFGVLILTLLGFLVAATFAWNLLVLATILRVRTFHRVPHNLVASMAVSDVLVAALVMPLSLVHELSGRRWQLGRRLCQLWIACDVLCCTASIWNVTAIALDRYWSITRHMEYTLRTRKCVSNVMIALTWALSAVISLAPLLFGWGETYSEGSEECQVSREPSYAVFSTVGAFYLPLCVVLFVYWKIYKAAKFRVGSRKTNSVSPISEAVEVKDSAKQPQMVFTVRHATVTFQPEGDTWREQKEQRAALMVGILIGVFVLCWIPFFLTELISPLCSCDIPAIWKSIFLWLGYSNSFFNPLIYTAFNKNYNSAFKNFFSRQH
OPRM1-OPRD1 inv = inverse agonist of human OPRM1-OPRD1 heterodimerization; P35372+P41143; cell-based MOR-DOR heterodimer luminescence, inverse agonism; inhibition, % at 9.3 µM; 340,000 tested, 0.21% active; AID 504357; in the data active = inhibition above about 22%, passing the limit was not always enough
HTR5A inv ctr = counter-screen for OPRM1-OPRD1 inverse agonists: human HTR5A inverse agonism. P47898. HTR5A cell line, luminescence. inhibition, % at 9.3 µM. 340,000 tested, 0.083% active. AID 504634; in the data active = inhibition mostly above about 23%, no sharp cut-off; inactive = mostly below about 18%
Numbers stand for hits; – = inactive. Rows were chosen to be rich in hits. Some 1.1% of all compounds tested hit in one or more screens of this group.

SMILES	OPRM1-OPRD1 ag	HTR5A ag	OPRM1-OPRD1 inv	HTR5A inv ctr
COCCN(CC(=O)Nc1cccc(C)c1C)C(=O)Cc1sc(C)nc1-c1ccc(F)cc1	–	–	–	–
O=C(CCCCCn1c(=S)[nH]c2ccc(N3CCOCC3)cc2c1=O)NCc1ccccc1Cl	–	–	–	–
Cn1nc(C(C)(C)C)c([N+](=O)[O-])c1C(=O)N1CCCCCC1	–	–	–	–
CC(C)(C)c1cc(CCC(=O)NNC(=S)NC(=O)c2ccccc2)cc(C(C)(C)C)c1O	–	–	68	82
O=S(=O)(NCC1CN(S(=O)(=O)c2c(F)cccc2F)C1)c1ccc2c(c1)OCCO2	–	–	–	–
CCC(=O)Nc1nc2ccccc2n1Cc1ccc(Cl)cc1	–	14	–	–
CCCNC(=O)C(Cc1cccc(OC)c1)NC(=O)c1ccc(C(C)(C)C)cc1 (centres undefined)	–	–	–	–
CC(=O)NCC1CCCN(Cc2cn(-c3ccccc3)nc2-c2ccc3c(c2)OCO3)C1 (centres undefined)	–	–	–	–
CC(C)NC(=O)NC(=O)COC(=O)c1c2c(nc3ccccc13)CCC2	–	14.1	–	–
CCn1c(=O)c([N+](=O)[O-])c(Cl)c2ccccc21	–	–	35	–
Cc1cccc(NC(=O)CSCC(=O)N(C)CCOc2ccc(Cl)cc2)c1	–	–	–	–
Cc1c(CCOC(=O)C23CC4CC(CC(C)(C4)C2)C3)sc[n+]1CC(=O)c1ccccc1	–	–	–	–
CCN(CC)CCn1c2c(c(SCC(=O)Nc3cc(OC)cc(OC)c3)nc1=O)CCC2	–	–	–	–
COc1ccc(Cc2nc3ccc(C(=O)NCC(C)(C)OC)cc3o2)cc1	–	–	–	–
COC(=O)c1ccc(NC(=S)N2CCN(C)CC2)cc1	–	13	–	–
CC(C)c1ccc(OCC(O)CNC(C)c2ccccc2)cc1 (centres undefined)	–	12	–	–
CC(=O)c1cccc(NC(=O)NCc2cccs2)c1	–	11	–	–
O=[N+]([O-])c1ccc(S(=O)(=O)NN=Cc2ccc(Cl)c(Cl)c2)cc1	–	13	–	–
Fc1ccc(-[n+]2nc(Nc3ccccc3)sc2-c2c3ccccc3cc3ccccc23)cc1	–	17	–	–
CC1CCCN(C(=O)CCNC(=O)Cn2cnc3ccccc3c2=O)C1 (centres undefined)	–	–	–	–
CC1=Nc2cc(C(=O)NCCN3CCOCC3)ccc2Sc2c(C)ccc(C)c21	–	–	–	–
CC(CCc1ccccc1)N1CCN(C)CC1 (centres undefined)	–	–	–	–
CC(C)(C)NC(=O)CC1C[C@H](C(=O)N2CCOCC2)[C@@]2(CCC3CCCC3)c3[nH]c4ccccc4c3CCN2C1=O (some centres undefined)	–	8.6	–	–
NC(=O)/C=C/C(=O)Nc1ccc(Cl)cc1	–	–	–	–
CC1CCN(C(=O)COC(=O)C23CC4CC(CC(O)(C4)C2)C3)CC1	–	–	–	–
SMILES	OPRM1-OPRD1 ag	HTR5A ag	OPRM1-OPRD1 inv	HTR5A inv ctr
O=S(=O)(Nc1cccc(-c2ccc(N3CCCCCC3)nn2)c1)c1ccc(C(F)(F)F)cc1	–	11	–	–
O=C(CN(C(=O)c1ccco1)c1cccc(F)c1)NCc1ccc(F)cc1	–	11	–	–
COc1ccccc1-n1c(SCC(=O)NCC2CCCO2)nc2c([nH]c3ccccc32)c1=O (centres undefined)	–	–	45	38
Cc1nc(CNS(=O)(=O)c2ccc(F)cc2)cs1	–	–	–	–
COc1cc(C(=O)O/N=C(\N)c2ccc([N+](=O)[O-])cc2)cc(OC)c1OC	–	–	–	–
CCN1C[C@@H]2[C@@H]3C(=O)N(Cc4ccccc4)C(=O)[C@@H]3[C@](CC)(C1=O)N2C(=O)c1ccccc1	–	–	–	–
Cc1ccc(CNC(=O)C2CCN(S(=O)(=O)c3ccc4c(c3)CC(C)N4C(=O)C3CCC3)CC2)o1 (centres undefined)	–	11	–	–
CCOCCn1c(SCc2ccc(C)cc2)nc2c1c(=O)[nH]c(=O)n2C	–	13	–	–
CCOc1cccc(-c2c(C(=O)N/N=C/c3ccsc3)nnn2-c2nonc2N)c1	–	–	–	–
CCOc1cc(C(=O)O/N=C(\N)c2ccc([N+](=O)[O-])cc2)cc(OCC)c1OCC	–	13	–	–
O=C(O)CSCC(=O)N1CCN(c2ccnc3cc(Cl)ccc23)CC1	–	11	–	–
Cc1ccc(NC(=O)c2ccc(NC(=O)c3ccccc3)cc2)cc1C	–	13	–	–
CCNc1sc(C(=O)OCC)c(N)c1C#N	–	–	–	–
O=C(Nc1ccc2c(c1)CCC2)c1cnc(Cl)c(Cl)c1	–	11	–	–
O=C(O)CCc1[nH]c2ccccc2c1Sc1ccccc1	–	–	–	–
CCN1C(N(C)CCc2c[nH]c3ccccc23)=N[C@@H](c2cccc(C(F)(F)F)c2)C(C(=O)OC)=C1C	–	22	–	–
Cc1cc(C)nc(/N=C(\NC(=O)C(C)(C)C)Nc2ccc(F)cc2)n1	–	–	–	–
COc1cc2c(cc1NC(=O)C(C)OC(=O)c1ccc(S(=O)(=O)Nc3ccccc3Cl)cc1)oc1ccccc12 (centres undefined)	–	13	–	–
C(=N\Nc1nc2ccccc2[nH]1)/c1c[nH]c2ccccc12	–	–	–	–
CN(C)C(=O)c1ccc(Nc2ncnc3sc4c(c23)CCCCC4)cc1	–	–	–	–
COc1ccc(-c2sc3ccc(N4CCOCC4)cc3c2-c2ccc(OC)c(F)c2)cc1	–	–	–	–
CCOc1ccc(NC(=O)c2ccc(NC(=S)NC3CCCCC3)cc2)cc1	–	9.9	–	–
COc1ccc(C)c2sc(N(CCCN(C)C)C(=O)c3ccc(S(=O)(=O)N4CCc5ccccc5C4)cc3)nc12	30.4	21.4	–	–
CC(C)Cc1nnc(NC(=O)CSc2ncn[nH]2)s1	–	13	–	–
Cc1ccc(C)c(N2CCN(c3ncccc3[N+](=O)[O-])CC2)c1	–	–	–	–
SMILES	OPRM1-OPRD1 ag	HTR5A ag	OPRM1-OPRD1 inv	HTR5A inv ctr
COc1ccc(C(=O)O/N=C(\N)Cc2ccc(Cl)c(Cl)c2)cc1OC	22	42	–	–
CC(=O)Nc1c(O)c2cccc3c2n(c1=O)CCC3	–	–	–	–
COC(=O)c1cc(CSc2nnc(NC3CCCCC3)s2)oc1C	–	11	–	–
CC(C)N(C(=O)[C@H]1C[C@H](CC(=O)NCC23CC4CC(CC(C4)C2)C3)C(=O)N2CCc3c([nH]c4ccc(Cl)cc34)[C@]12C)C(C)C	–	4.2	–	–
Cc1noc(C)c1C(=O)OC(C)C(=O)NC(C)c1ccc(Cl)cc1Cl (centres undefined)	–	–	–	–
O=C(OC1CCCC1)c1ccc(Cl)cc1Cl	–	–	–	–
CCOc1ccc(Nc2nc(N)nc(CCl)n2)cc1	68	90	–	–
COc1cc(C(=O)O)cc(NC(=O)c2ccco2)c1OC	–	12.3	–	–
Cc1ccc(C(C(=O)NC2CCCCC2)N(CC2CCCO2)C(=O)CCCC(=O)Nc2ccccn2)cc1 (centres undefined)	–	–	–	–
c1ccc(-c2nc(C3CCCCC3)c3ccccc3n2)cc1	–	13	–	–
COc1cc(S(C)=O)ccc1-c1nc2ncccc2[nH]1 (centres undefined)	–	–	–	–
O=C(N/N=C/c1ccc([N+](=O)[O-])cc1)c1cc(-c2ccc3c(c2)OCO3)n[nH]1	–	13	–	–
O=C1OC(CO)CN1Cc1ccccc1 (centres undefined)	–	–	–	–
